Columns and labels:
Assay in all cases: log2 ratio of Biotin-Ahx-Ub-VS probe labelling (fragment/DMSO); higher = less target engagement (more negative = stronger competition), active = hit call of the paper (q ≤ 0.05, log2 ratio ≤ -1)
Conditions in all cases: compound concentration: 200 uM; treatment time: 3 h
ALG13 = target: T1, ALG13 (UniProt Q9NP73)
T1 sequence (whole entry): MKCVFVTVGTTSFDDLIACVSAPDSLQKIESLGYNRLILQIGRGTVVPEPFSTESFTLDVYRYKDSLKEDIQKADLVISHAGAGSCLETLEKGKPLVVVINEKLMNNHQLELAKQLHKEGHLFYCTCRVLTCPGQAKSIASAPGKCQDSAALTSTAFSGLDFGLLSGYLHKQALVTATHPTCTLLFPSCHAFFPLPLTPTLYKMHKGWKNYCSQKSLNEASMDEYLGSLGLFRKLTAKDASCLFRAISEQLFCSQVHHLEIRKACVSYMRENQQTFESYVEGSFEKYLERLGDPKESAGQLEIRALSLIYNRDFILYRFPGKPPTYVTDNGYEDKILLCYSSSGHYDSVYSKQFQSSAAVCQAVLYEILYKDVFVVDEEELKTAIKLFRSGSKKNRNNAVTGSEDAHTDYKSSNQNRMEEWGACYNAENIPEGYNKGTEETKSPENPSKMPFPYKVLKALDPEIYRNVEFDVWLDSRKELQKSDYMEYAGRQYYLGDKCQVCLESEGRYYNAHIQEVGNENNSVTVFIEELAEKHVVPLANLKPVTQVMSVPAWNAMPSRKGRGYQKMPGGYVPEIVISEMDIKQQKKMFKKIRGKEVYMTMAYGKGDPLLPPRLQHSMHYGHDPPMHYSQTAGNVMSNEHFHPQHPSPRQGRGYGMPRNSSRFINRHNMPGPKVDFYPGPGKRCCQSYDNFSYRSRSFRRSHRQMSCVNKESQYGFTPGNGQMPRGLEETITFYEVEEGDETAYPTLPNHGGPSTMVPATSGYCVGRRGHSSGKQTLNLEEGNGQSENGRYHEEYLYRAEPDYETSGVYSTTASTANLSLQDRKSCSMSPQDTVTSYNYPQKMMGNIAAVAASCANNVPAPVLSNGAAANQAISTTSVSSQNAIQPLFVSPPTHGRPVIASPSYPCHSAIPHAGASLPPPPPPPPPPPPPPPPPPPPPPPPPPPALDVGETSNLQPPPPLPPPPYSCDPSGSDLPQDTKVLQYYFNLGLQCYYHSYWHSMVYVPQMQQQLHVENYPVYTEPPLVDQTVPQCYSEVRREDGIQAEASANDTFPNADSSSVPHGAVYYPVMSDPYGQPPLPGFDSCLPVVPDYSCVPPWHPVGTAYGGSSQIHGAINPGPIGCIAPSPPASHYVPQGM
Summary of the method: (§1)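 Lysate from HEK293T cells, 495 µg per sample in Tris/CHAPS/IGEPAL buffer with protease inhibitors, was treated for 3 h in triplicate with fragment at 200 µM or vehicle. Biotin-Ahx-Ub-VS was next added at 0.5 µM final for 1 h. The labelled DUBs were enriched with NeutrAvidin, digested with LysC and trypsin, and run by diaPASEF LC-MS/MS, with values given as average log2 fragment/vehicle ratios by unpaired t-test on global-median-normalised Spectronaut quantities of proteins with ≥2 unique peptides.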

ATXN3 = ATXN3 (UniProt P54252)
Chain of ATXN3 (P54252 whole entry): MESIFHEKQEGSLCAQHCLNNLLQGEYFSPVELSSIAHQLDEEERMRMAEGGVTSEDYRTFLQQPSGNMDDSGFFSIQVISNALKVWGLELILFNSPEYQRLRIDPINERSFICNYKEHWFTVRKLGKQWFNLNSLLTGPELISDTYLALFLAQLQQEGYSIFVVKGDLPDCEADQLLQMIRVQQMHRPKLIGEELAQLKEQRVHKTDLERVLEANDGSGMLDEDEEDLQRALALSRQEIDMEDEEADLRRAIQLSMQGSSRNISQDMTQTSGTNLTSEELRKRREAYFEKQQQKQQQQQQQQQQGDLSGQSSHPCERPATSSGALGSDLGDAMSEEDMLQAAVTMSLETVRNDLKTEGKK
Summary of the method: as §1

BAP1 = target: T2, BAP1 (UniProt Q92560)
T2 sequence (whole entry): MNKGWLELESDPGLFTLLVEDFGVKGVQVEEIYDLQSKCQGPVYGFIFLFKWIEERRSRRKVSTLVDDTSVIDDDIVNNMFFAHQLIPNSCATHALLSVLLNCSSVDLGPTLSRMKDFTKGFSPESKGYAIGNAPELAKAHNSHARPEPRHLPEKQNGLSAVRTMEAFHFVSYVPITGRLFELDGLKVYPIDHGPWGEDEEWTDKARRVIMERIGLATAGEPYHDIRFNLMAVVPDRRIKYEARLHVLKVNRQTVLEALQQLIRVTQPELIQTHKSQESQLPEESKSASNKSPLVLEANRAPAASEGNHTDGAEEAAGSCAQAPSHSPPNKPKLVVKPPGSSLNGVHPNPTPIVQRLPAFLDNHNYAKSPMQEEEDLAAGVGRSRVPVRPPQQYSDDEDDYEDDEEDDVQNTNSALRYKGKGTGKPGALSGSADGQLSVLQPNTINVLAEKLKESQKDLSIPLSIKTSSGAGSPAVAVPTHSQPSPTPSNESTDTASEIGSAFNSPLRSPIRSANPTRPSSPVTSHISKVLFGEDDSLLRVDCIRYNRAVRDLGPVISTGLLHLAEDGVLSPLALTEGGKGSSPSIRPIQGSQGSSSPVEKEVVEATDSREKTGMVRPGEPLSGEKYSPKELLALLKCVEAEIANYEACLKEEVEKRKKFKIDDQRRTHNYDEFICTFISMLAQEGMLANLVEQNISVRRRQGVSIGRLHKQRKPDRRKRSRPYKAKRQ
Summary of the method: as §1

EIF3F = EIF3F (UniProt O00303)
Chain of EIF3F (O00303 whole entry): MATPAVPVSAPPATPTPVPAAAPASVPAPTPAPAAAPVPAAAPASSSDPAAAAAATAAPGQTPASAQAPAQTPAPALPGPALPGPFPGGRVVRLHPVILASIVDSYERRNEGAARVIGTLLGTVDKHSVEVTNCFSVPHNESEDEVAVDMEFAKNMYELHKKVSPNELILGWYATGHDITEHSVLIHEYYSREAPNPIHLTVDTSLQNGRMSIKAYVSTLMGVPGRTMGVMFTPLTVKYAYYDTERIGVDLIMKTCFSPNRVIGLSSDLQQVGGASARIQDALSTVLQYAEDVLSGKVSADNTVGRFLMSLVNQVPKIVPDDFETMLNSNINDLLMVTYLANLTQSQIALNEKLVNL
Summary of the method: as §1

EIF3H = EIF3H (UniProt O15372)
Chain of EIF3H (O15372 whole entry): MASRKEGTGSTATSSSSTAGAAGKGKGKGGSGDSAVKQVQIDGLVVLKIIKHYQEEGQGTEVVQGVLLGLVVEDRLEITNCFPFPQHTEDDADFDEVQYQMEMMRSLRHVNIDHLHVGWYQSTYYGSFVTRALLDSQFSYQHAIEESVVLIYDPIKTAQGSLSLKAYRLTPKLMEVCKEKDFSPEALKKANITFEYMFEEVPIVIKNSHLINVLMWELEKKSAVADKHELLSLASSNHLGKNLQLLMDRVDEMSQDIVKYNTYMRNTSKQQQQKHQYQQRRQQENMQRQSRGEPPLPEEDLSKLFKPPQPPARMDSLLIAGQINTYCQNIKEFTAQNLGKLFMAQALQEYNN
Summary of the method: as §1

FAM105A = target: T3, FAM105A (UniProt Q9NUU6)
T3 sequence (whole entry): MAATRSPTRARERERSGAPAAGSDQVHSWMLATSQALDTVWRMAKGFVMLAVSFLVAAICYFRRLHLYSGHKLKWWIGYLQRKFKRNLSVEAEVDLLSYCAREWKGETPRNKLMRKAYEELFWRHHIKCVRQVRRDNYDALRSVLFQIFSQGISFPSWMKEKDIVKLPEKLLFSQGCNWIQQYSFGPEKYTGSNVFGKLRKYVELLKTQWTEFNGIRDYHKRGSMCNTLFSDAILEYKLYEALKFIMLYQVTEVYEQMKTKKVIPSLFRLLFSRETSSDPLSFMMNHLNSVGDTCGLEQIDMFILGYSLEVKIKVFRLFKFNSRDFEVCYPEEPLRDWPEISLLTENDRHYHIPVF
Summary of the method: as §1

OTUB1 = OTUB1 (UniProt Q96FW1)
Chain of OTUB1 (Q96FW1 whole entry): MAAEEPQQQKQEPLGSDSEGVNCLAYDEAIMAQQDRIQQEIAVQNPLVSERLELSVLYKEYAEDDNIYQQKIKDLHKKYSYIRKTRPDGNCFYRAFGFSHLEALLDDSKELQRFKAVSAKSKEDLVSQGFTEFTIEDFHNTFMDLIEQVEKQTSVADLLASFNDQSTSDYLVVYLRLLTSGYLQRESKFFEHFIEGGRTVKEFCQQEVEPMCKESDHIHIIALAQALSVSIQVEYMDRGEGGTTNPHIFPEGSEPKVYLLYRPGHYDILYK
Summary of the method: as §1

OTUD4 = target: T4, OTUD4 (UniProt Q01804)
T4 sequence (whole entry): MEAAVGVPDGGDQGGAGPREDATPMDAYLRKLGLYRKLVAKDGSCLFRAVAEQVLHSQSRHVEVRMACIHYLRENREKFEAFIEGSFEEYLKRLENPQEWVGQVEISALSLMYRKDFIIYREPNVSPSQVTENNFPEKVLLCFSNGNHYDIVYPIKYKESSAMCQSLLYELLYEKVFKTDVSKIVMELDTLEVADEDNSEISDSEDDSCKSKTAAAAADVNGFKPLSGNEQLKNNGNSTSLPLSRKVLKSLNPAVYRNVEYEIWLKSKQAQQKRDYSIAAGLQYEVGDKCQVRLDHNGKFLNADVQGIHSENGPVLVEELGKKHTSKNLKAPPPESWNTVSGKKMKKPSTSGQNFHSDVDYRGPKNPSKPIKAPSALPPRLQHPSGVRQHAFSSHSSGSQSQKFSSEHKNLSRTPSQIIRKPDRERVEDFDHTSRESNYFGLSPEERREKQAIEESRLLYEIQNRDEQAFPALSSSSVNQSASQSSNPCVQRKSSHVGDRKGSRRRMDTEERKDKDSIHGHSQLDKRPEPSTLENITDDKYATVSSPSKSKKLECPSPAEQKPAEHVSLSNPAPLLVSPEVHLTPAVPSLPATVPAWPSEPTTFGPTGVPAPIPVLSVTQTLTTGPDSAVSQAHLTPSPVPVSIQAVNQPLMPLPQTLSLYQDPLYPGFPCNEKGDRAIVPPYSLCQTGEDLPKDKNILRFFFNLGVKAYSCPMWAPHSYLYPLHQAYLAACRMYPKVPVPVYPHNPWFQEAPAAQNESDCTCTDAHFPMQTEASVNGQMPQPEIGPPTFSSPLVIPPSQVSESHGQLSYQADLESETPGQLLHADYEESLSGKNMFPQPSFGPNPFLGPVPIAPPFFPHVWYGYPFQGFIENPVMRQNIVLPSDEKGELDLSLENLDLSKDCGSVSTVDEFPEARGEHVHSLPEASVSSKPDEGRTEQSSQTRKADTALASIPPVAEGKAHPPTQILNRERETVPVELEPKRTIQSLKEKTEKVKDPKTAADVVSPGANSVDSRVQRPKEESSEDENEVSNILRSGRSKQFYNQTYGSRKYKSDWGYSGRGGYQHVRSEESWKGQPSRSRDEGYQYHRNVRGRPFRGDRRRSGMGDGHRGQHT
Summary of the method: as §1

OTUD5 = target: T5, OTUD5 (UniProt Q96G74)
T5 sequence (whole entry): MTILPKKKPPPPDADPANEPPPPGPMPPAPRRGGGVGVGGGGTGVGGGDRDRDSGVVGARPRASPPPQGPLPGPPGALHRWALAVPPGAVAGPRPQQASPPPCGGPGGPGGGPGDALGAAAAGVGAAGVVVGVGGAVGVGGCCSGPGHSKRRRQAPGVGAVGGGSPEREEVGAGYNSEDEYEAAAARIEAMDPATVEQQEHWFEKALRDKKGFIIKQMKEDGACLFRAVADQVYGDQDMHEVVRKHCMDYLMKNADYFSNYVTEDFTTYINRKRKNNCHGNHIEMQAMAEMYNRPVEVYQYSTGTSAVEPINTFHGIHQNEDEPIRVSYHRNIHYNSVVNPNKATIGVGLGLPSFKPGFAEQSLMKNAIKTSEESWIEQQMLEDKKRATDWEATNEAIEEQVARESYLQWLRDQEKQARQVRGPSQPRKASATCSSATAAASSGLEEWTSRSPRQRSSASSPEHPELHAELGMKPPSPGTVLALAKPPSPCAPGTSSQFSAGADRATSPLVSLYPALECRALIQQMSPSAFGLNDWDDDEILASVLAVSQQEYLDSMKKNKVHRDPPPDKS
Summary of the method: as §1

Measured: log2 ratio of Biotin-Ahx-Ub-VS probe labelling

Cl.O=C(CN1CCN(C(=O)CCl)CC1)Nc1ccc(F)cc1
inactive: ALG13 -0.446 | ATXN3 -0.144 | BAP1 -0.159 | EIF3F -0.203 | EIF3H 0.305 | FAM105A -0.0798 | OTUB1 0.137 | OTUD4 0.146 | OTUD5 -0.0696

From the supplement of paper PMC11732987, “Enantioselective OTUD7B fragment discovery through chemoproteomics screening and high-throughput optimisation” (Communications Chemistry, 2025)
